Data from PubChem BioAssay (NCATS).
Records with an inconclusive call do not appear. The source made the active and inactive calls. Unless noted, the call rests on the fitted dose curve; in most records, active means well fitted cell-killing curve with a large enough effect; inconclusive means small, poorly fitted or top-dose-only effect; inactive means flat fitted curve, though single readings scatter.

Experiments:
[1] = Cell Viability - LYMP2-025 (AID 976); further: series mostly up to about 92 µM
Summary of the method: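 Human lymphoblastoid LYMP2-025 cells (2500/well) were pre-incubated 5 hr at 37 C, then treated with compounds for 24 hr at 37 C in complete medium. Viability was read as intracellular ATP by CellTiter-Glo luminescence; AC50 from Hill fits.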

[2] = Cell Viability - LYMP2-002 (AID 977);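 further: series mostly up to about 92 µM; compound exposure lasted 24 h at 37 °C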
Summary of the method: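 Cytotoxicity is scored as concentration-dependent loss of cellular ATP in a human lymphoblastoid line after 24 hr compound treatment at 37 C. AC50 is obtained by modelling concentration-response data with the Hill equation.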

[3] = Cell Viability - LYMP2-006 (AID 978); further: series mostly up to about 92 µM; nearly all actives have a fitted effect of over 60% in size
Summary of the method: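 Human lymphoblastoid cells, 2500 per well, were preincubated 5 hr at 37 C, then exposed to compounds for 24 hr at 37 C in complete medium. Viability was read as intracellular ATP by CellTiter-Glo luminescence; AC50 from Hill-equation fits of qHTS concentration-response data.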

[4] = Cell Viability - LYMP2-007 (AID 979);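 further: cells exposed to compound for 24 h before reading; nearly all actives have a fitted effect of over 60% in size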
Summary of the method: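 Human lymphoblastoid cells (2500/well) were plated in complete medium, incubated 5 hr at 37 C, then exposed to compounds for 24 hr at 37 C. Intracellular ATP was read by CellTiter-Glo luminescence after 30 min at room temperature; AC50 from Hill fits.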

[5] = Cell Viability - LYMP2-008 (AID 980); further: nearly all actives have a fitted effect of over 60% in size
Summary of the method: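 Human lymphoblastoid cells (2500/well) were plated, held 5 hr at 37 C, then exposed to compounds for 24 hr at 37 C in complete medium. Intracellular ATP was read by CellTiter-Glo luminescence; AC50 from Hill-fitted concentration-response.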

[6] = Cell Viability - LYMP2-010 (AID 981); further: nearly all actives have a fitted effect of over 55% in size
Summary of the method: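 Human lymphoblastoid LYMP2-010 cells (2500/well) were preincubated 5 hr at 37 C, then exposed to compounds for 24 hr at 37 C in complete medium. Intracellular ATP was measured by CellTiter-Glo luminescence after 30 min at room temperature; AC50 from Hill-fitted concentration-response.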

[7] = Cell Viability - LYMP2-012 (AID 982);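 further: cellular ATP by luciferase luminescence where a drop means cytotoxicity; cells exposed to compound for one day before reading; nearly all actives have a fitted effect of over 55% in size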
[8] = Cell Viability - LYMP2-016 (AID 984); further: nearly all actives have a fitted effect of over 55% in size
Summary of the method: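 Human lymphoblastoid cells (LYMP2-016), 2500/well in complete medium, preincubated 5 hr at 37 C, then compound-treated 24 hr at 37 C. Intracellular ATP read by CellTiter-Glo luminescence after 30 min at room temperature; AC50 from Hill-equation concentration-response fits.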

[9] = Cell Viability - LYMP2-018 (AID 985);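 further: compound exposure lasted 24 hr at 37 °C; nearly all actives have a fitted effect of over 50% in size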
Summary of the method: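 Human lymphoblastoid cells (2500/well) were pre-incubated 5 hr at 37 C, then exposed to compounds for 24 hr at 37 C in complete medium. Viability was read as intracellular ATP by CellTiter-Glo luminescence; AC50 values came from Hill-equation fits.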

[10] = Cell Viability - LYMP2-020 (AID 986); further: series mostly up to about 92 µM; nearly all actives have a fitted effect of over 55% in size
Summary of the method: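 Human lymphoblastoid cells, 2500/well, were pre-incubated 5 hr at 37 C, then exposed to compounds for 24 hr at 37 C in complete medium. Intracellular ATP was read by CellTiter-Glo luminescence, and AC50 was derived by Hill fitting of concentration-response data.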

[11] = Cell Viability - LYMP2-022 (AID 987); further: nearly all actives have a fitted effect of over 55% in size
Summary of the method: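 Human lymphoblastoid cells, 2500/well, preincubated 5 hr at 37 C, then exposed to compounds over a concentration range for 24 hr at 37 C in complete medium. Viability read as intracellular ATP by CellTiter-Glo luminescence after 30 min at room temperature; AC50 from Hill fits.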

[12] = Cell Viability - LYMP2-024 (AID 988); further: nearly all actives have a fitted effect of over 60% in size
Summary of the method: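 Human lymphoblastoid cells (2500/well) in complete medium were preincubated 5 hr at 37 C, then exposed to compounds for 24 hr at 37 C. Intracellular ATP was read by CellTiter-Glo luminescence; AC50 from Hill-equation fits of concentration-response data.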

[13] = Cell Viability - LYMP2-026 (AID 989); further: nearly all actives have a fitted effect of over 50% in size
Summary of the method: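 Human lymphoblastoid cells (2500/well) in complete medium were preincubated 5 hr at 37 C, then exposed to compounds for 24 hr at 37 C. Cellular ATP was read by CellTiter-Glo luminescence; AC50 from Hill-equation fits of concentration-response data.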

[14] = Cell Viability - LYMP1-002 - Assay at 24 hr (AID 993)
Summary of the method: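 Human lymphoblastoid LYMP1-002 cells, 2500/well in complete medium, were treated with compounds for 24 h at 37 C; intracellular ATP was read by CellTiter-Glo luminescence. AC50 values came from Hill-equation fits of qHTS concentration-response data.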

[15] = Cell Viability - LYMP1-002 - Assay at 40 hr (AID 994); further: nearly all actives have a fitted effect of over 60% in size
Summary of the method: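 Human lymphoblastoid cells, 2500/well in complete medium, were preincubated 5 hr at 37 C, then exposed to compounds for 40 hr at 37 C. Intracellular ATP was read by CellTiter-Glo luminescence after 30 min at room temperature; AC50 from Hill-equation fits.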

[16] = qHTS Assay for Identification of Small Molecule Inducers of Hypoxia Response (AID 2120; active means well fitted curve in the direction sought with a large enough effect in the signal ratio, with a control signal flat, not every such curve was filed as active; the % refers to the signal ratio)
Summary of the method: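 HRE-beta-lactamase reporter in CellSensor HRE-bla ME-180 cells, 2500 cells/well in Opti-MEM with 0.5% dialyzed FBS; compounds tested as titration series, 17 h at 37 degrees C. CCF4 substrate 2.5 h at room temperature; AC50 from 460/530 nm ratio.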

[17] = target: Estrogen receptor (Homo sapiens) (UniProt P03372); experiment: qHTS assay for small molecule antagonists of estrogen receptor alpha signaling (AID 588513; active means well fitted curve in the direction sought with a large enough effect in the signal ratio, with a control signal flat, not every such curve was filed as active; the % refers to the signal ratio)
Summary of the method: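 ER-alpha-UAS-bla GripTite HEK 293 cells in medium with 2% charcoal/dextran-treated FBS were preincubated 4 h at 37 C, dosed with compound (1:2 titration), stimulated with 0.5nM 17-beta-estradiol for 18 h, then read by CCF4 beta-lactamase fluorescence.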

[18] = target: Estrogen receptor (Homo sapiens) (UniProt P03372); experiment: qHTS assay for small molecule agonists of estrogen receptor alpha signaling (AID 588514; calls by dose curve; further: nearly all actives have a fitted effect of over 70% in size; further: potency means the concentration at half of the fitted maximal effect)
Summary of the method: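 ER-alpha-UAS-bla GripTite HEK 293 cells in medium with 2% charcoal/dextran-treated FBS were treated with compound titrations at 37 C for 18 hrs; beta-lactamase reporter read by CCF4 fluorescence after 2 hrs at RT.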

[19] = Cell Viability - LYMP2-014 (AID 983); further: series mostly up to about 92 µM; nearly all actives have a fitted effect of over 50% in size
Summary of the method: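 Human lymphoblastoid cells (2500/well) were pre-incubated 5 hr at 37 C, then exposed to compounds in complete medium for 24 hr at 37 C. Intracellular ATP was read by CellTiter-Glo luminescence after 30 min at room temperature; AC50 from Hill fits.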

Measured: Potency

Sequence of Estrogen receptor (Homo sapiens) (P03372 whole entry, looked up): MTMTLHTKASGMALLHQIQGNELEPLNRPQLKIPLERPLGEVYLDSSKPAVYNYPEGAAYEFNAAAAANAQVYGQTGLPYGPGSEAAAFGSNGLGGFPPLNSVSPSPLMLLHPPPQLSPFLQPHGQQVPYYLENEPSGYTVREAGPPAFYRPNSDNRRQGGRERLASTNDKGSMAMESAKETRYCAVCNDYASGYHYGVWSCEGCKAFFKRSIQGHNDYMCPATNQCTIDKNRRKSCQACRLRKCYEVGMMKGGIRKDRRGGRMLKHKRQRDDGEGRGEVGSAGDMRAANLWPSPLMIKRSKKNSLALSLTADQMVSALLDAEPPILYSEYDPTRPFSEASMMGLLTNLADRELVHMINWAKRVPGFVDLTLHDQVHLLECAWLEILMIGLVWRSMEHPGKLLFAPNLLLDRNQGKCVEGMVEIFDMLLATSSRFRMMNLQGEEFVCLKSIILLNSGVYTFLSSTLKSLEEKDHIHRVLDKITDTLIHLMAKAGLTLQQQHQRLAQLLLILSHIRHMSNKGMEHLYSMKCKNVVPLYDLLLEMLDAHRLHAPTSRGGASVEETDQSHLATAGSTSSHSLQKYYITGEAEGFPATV

O=c1[nH][nH]c(=O)c2cc([N+](=O)[O-])ccc12
not listed: [19]
inactive: all other assays above

Cc1ccc(C#N)cc1
not listed: [8]
inactive: all other assays above

O=Cc1c(Cl)cccc1Cl
not listed: [9]
inactive: all other assays above

NC(=O)c1ccccc1[N+](=O)[O-]
not listed: [19]
inactive: all other assays above

C=Cc1ccccc1C=C
not listed: [8]
inactive: all other assays above

COC(=O)CCC(=O)OC
not listed: [8]
inactive: all other assays above

CCOCCOCC
not listed: [8]
inactive: all other assays above

OC/C(Br)=C(\Br)CO
not listed: [13]
inactive: all other assays above

CNc1ccccc1
not listed: [14]
inactive: all other assays above

O=C(Cl)c1c(Cl)cccc1Cl
not listed: [9]
inactive: all other assays above

Nc1nc2ccccc2[nH]1
not listed: [9]
inactive: all other assays above

CCCCC(=O)N(C)C
not listed: [13]
inactive: all other assays above

C=CCOC(=O)COCCC(C)C
inactive: all assays above

O=P(O)(OCc1ccccc1)OCc1ccccc1
not listed: [8]
inactive: all other assays above

FC(F)(F)c1ccccc1Cl
not listed: [9]
inactive: all other assays above

Cc1ccc(Br)cc1
not listed: [8]
inactive: all other assays above

O=C(O)c1ccc(Cl)cc1Cl
not listed: [9]
inactive: all other assays above

COC(=O)CS
not listed: [14]
inactive: all other assays above

CCCCCCCN
not listed: [13]
inactive: all other assays above

CC=O
not listed: [8]
inactive: all other assays above

CCCCCCC(=O)O
not listed: [14]
inactive: all other assays above

CC(N)CN (configuration not stated)
not listed: [14]
inactive: all other assays above

CC(C)=CCl
not listed: [9]
inactive: all other assays above

CCOc1ccccc1N
not listed: [13]
inactive: all other assays above

CC(C)CO
not listed: [9] | [19]
inactive: all other assays above

Oc1cccc(Nc2ccccc2)c1
active: [18] 25.1 µM
not listed: [6] | [9]
inactive: all other assays above
